Measurements from PubChem BioAssay AID1159580 (chemical genetic matrix, 2015).
In all, about 5,500 compounds went through this assay and about 2,000 (36%) were called active. About 18% were inconclusive and are not listed. Rule as the data show it: active = normalized growth mostly below about 0.91 (no sharp cut-off); inconclusive = no clear call, values can overlap the other calls; inactive = mostly above about 0.92. The list shows a part of the results.

Test: chemical genetic growth profiling, strain panel (AID 1159580);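 also: tested at 20 µM; growth read once vehicle control cultures reached saturation at 30 °C; 1 = growth at the plate median or of vehicle wells; lower values mean less growth of the strain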
Details: growth OD

Measured: normalized growth

CC[C@@H](C(=O)C(C)[C@@H](O)[C@H](C)CCc1ccc(C)c(O)c1C(=O)O)C1OC(CC)(C2CC[C@](O)(CC)[C@H](C)O2)C[C@@H]1C (some centres undefined)
active: S. cerevisiae deletion strains, locus YKL085W, strain MDH1 (second series), stronger effect = lower value 1.28 [resistant] | S. cerevisiae deletion strains, locus YKL085W, strain MDH1, stronger effect = lower value 1.28 [resistant] | S. cerevisiae deletion strains, locus YLL001W, strain dnm1, stronger effect = lower value 1.1 [resistant] | S. cerevisiae deletion strains, locus YMR231W, strain pep5, stronger effect = lower value 0.208 | S. cerevisiae deletion strains, locus YOR106W, strain vam3, stronger effect = lower value 0.557 | S. cerevisiae deletion strains, locus YOR270C, strain vph1, stronger effect = lower value 0.597
inactive: S. cerevisiae deletion strains, locus YJR043C, strain POL32, stronger effect = lower value 1.02 | S. cerevisiae deletion strains, locus YJR066W, strain TOR1, stronger effect = lower value 0.928 | S. cerevisiae deletion strains, locus YJR075W, strain HOC1, stronger effect = lower value 1.01 | S. cerevisiae deletion strains, locus YKL068W, stronger effect = lower value 1 | S. cerevisiae deletion strains, locus YKL160W, strain elf1, stronger effect = lower value 1.05 | S. cerevisiae deletion strains, locus YKL190W, strain CNB1, stronger effect = lower value 1 | S. cerevisiae deletion strains, locus YKR001C, strain vps1, stronger effect = lower value 1.04 | S. cerevisiae deletion strains, locus YKR026C, strain gcn3, stronger effect = lower value 1.07 | S. cerevisiae deletion strains, locus YKR091W, strain srl3, stronger effect = lower value 1.07 | S. cerevisiae deletion strains, locus YLL026W, stronger effect = lower value 1.06 | S. cerevisiae deletion strains, locus YLL041C, strain sdh2, stronger effect = lower value 1.05 | S. cerevisiae deletion strains, locus YLR027C, strain aat2, stronger effect = lower value 1.05 | S. cerevisiae deletion strains, locus YLR039C, strain RIC1, stronger effect = lower value 1.26 | S. cerevisiae deletion strains, locus YLR058C, strain SHM2, stronger effect = lower value 1.02 | S. cerevisiae deletion strains, locus YLR102C, strain apc9, stronger effect = lower value 1.03 | S. cerevisiae deletion strains, locus YLR113W, strain HOG1, stronger effect = lower value 0.964 | S. cerevisiae deletion strains, locus YLR221C, strain rsa3, stronger effect = lower value 1.06 | S. cerevisiae deletion strains, locus YLR258W, strain gsy2, stronger effect = lower value 1.06 | S. cerevisiae deletion strains, locus YLR262C, strain YPT6 (second series), stronger effect = lower value 1.08 | S. cerevisiae deletion strains, locus YLR262C, strain YPT6, stronger effect = lower value 1.34 | S. cerevisiae deletion strains, locus YLR268W, strain sec22, stronger effect = lower value 0.996 | S. cerevisiae deletion strains, locus YLR320W, strain mms22, stronger effect = lower value 1.05 | S. cerevisiae deletion strains, locus YLR330W, strain CHS5, stronger effect = lower value 1.04 | S. cerevisiae deletion strains, locus YLR342W, strain FKS1 (second series), stronger effect = lower value 0.97 | S. cerevisiae deletion strains, locus YLR342W, strain FKS1, stronger effect = lower value 1.05 | S. cerevisiae deletion strains, locus YLR357W, strain rsc2, stronger effect = lower value 1.12 | S. cerevisiae deletion strains, locus YLR370C, strain arc18, stronger effect = lower value 1.04 | S. cerevisiae deletion strains, locus YLR371W, strain rom2, stronger effect = lower value 1 | S. cerevisiae deletion strains, locus YLR384C, strain iki3, stronger effect = lower value 1.08 | S. cerevisiae deletion strains, locus YLR418C, strain cdc73, stronger effect = lower value 0.959 | S. cerevisiae deletion strains, locus YML016C, strain PPZ1, stronger effect = lower value 1.03 | S. cerevisiae deletion strains, locus YML032C, strain rad52, stronger effect = lower value 1 | S. cerevisiae deletion strains, locus YML120C, strain ndi1, stronger effect = lower value 1.07 | S. cerevisiae deletion strains, locus YML124C, strain tub3, stronger effect = lower value 1.03 | S. cerevisiae deletion strains, locus YMR058W, strain fet3, stronger effect = lower value 1.04 | S. cerevisiae deletion strains, locus YMR078C, strain ctf18, stronger effect = lower value 1.06 | S. cerevisiae deletion strains, locus YMR125W, strain sto1, stronger effect = lower value 1.08 | S. cerevisiae deletion strains, locus YMR129W, stronger effect = lower value 1.07 | S. cerevisiae deletion strains, locus YMR205C, strain PFK2, stronger effect = lower value 1.04 | S. cerevisiae deletion strains, locus YMR223W, strain ubp8, stronger effect = lower value 0.996 | S. cerevisiae deletion strains, locus YMR307W, strain GAS1, stronger effect = lower value 0.967 | S. cerevisiae deletion strains, locus YNL067W, strain RPL9B, stronger effect = lower value 1.02 | S. cerevisiae deletion strains, locus YNL071W, strain lat1, stronger effect = lower value 1.06 | S. cerevisiae deletion strains, locus YNL153C, strain GIM3, stronger effect = lower value 1.04 | S. cerevisiae deletion strains, locus YNL183C, strain NPR1, stronger effect = lower value 0.923 | S. cerevisiae deletion strains, locus YNL209W, strain ssb2, stronger effect = lower value 1.07 | S. cerevisiae deletion strains, locus YNL233W, strain BNI4, stronger effect = lower value 1.02 | S. cerevisiae deletion strains, locus YNL248C, strain rpa49, stronger effect = lower value 1.05 | S. cerevisiae deletion strains, locus YNL250W, strain rad50, stronger effect = lower value 0.997 | S. cerevisiae deletion strains, locus YNL271C, strain bni1, stronger effect = lower value 0.996 | S. cerevisiae deletion strains, locus YNL298W, strain CLA4, stronger effect = lower value 0.978 | S. cerevisiae deletion strains, locus YNL307C, strain MCK1, stronger effect = lower value 1.05 | S. cerevisiae deletion strains, locus YNL322C, strain KRE1 (second series), stronger effect = lower value 1.08 | S. cerevisiae deletion strains, locus YNL322C, strain KRE1, stronger effect = lower value 1.02 | S. cerevisiae deletion strains, locus YNR049C, strain mso1, stronger effect = lower value 1.07 | S. cerevisiae deletion strains, locus YNR052C, strain pop2, stronger effect = lower value 1.01 | S. cerevisiae deletion strains, locus YOL006C, strain TOP1, stronger effect = lower value 0.716 | S. cerevisiae deletion strains, locus YOL012C, strain htz1 1.09 | S. cerevisiae deletion strains, locus YOL147C, strain pex11, stronger effect = lower value 1.02 | S. cerevisiae deletion strains, locus YOR001W, strain rrp6, stronger effect = lower value 1.01 | S. cerevisiae deletion strains, locus YOR061W, strain CKA2, stronger effect = lower value 1 | S. cerevisiae deletion strains, locus YOR069W, strain VPS5, stronger effect = lower value 1.02 | S. cerevisiae deletion strains, locus YOR070C, strain gyp1, stronger effect = lower value 1.06 | S. cerevisiae deletion strains, locus YOR080W, strain dia2, stronger effect = lower value 1.06 | S. cerevisiae deletion strains, locus YOR083W, strain WHI5, stronger effect = lower value 1.07 | S. cerevisiae deletion strains, locus YOR136W, strain idh2, stronger effect = lower value 1.02 | S. cerevisiae deletion strains, locus YOR144C, strain elg1, stronger effect = lower value 1.02 | S. cerevisiae deletion strains, locus YOR184W, strain ser1, stronger effect = lower value 0.997 | S. cerevisiae deletion strains, locus YOR231W, strain MKK1, stronger effect = lower value 0.963 | S. cerevisiae deletion strains, locus YOR265W, strain rbl2, stronger effect = lower value 1.05 | S. cerevisiae deletion strains, locus YOR290C, strain snf2, stronger effect = lower value 1.06 | S. cerevisiae deletion strains, locus YOR316C, strain cot1, stronger effect = lower value 1.03 | S. cerevisiae deletion strains, locus YPL051W, strain arl3, stronger effect = lower value 0.944 | S. cerevisiae deletion strains, locus YPL078C, strain atp4, stronger effect = lower value 1.05 | S. cerevisiae deletion strains, locus YPL106C, strain sse1, stronger effect = lower value 1.09 | S. cerevisiae deletion strains, locus YPL240C, strain hsp82, stronger effect = lower value 1.06 | S. cerevisiae deletion strains, locus YPL256C, strain CLN2, stronger effect = lower value 0.982 | S. cerevisiae deletion strains, locus YPR119W, strain clb2, stronger effect = lower value 1.05 | S. cerevisiae deletion strains, locus YPR141C, strain kar3, stronger effect = lower value 1.02 | S. cerevisiae deletion strains, locus YPR163C, strain tif3, stronger effect = lower value 1.07 | S. cerevisiae deletion strains, locus YPR167C, strain met16, stronger effect = lower value 1.02 | S. cerevisiae deletion strains, strain wtn01, stronger effect = lower value 1.02 | S. cerevisiae strains, strain wild type, stronger effect = lower value 1.01
